IL1B secr inh: inflammasome signaling inhibition, IL-1 beta readout | THP-1 LPS/ATP IL-1B secretion, AlphaLISA, 16 h; active compounds read low | activity change, % at 57.5 µM | 4.7% of 360,000 active | AID 743279; in the data active = activity change below about -50%; inconclusive = mostly about -30% to -49%
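Secreted IL-1B measured by AlphaLISA bead assay after 16 h compound exposure of THP-1 cells; compounds (final up to 57.5 uM) added 1 h before LPS (250 ng/mL) and ATP (1.25 mM) stimulation; lower signal means less secretion.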
LDHA block: blocks human lactate dehydrogenase A; P00338; purified LDHA, NADH/diaphorase-resazurin fluorescence; active compounds read low; activity change, % (values are at about 110 or 230 µM); 0.15% of 480,000 active; AID 1347041; in the data active = activity change below about -30%; inconclusive = mostly about -25% to -30%;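 note: plate controls were DMSO wells for no effect and wells without enzyme for full effect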
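Human LDH5 at 2 nM final in Tris HCl pH 7.4 with 0.06 mM NADH and 0.2 mM pyruvate, reacted 5 minutes at room temperature. Remaining NADH coupled via diaphorase/resazurin; resorufin fluorescence read at 0 and 20 minutes, normalized to enzyme-free and DMSO wells.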
DT40 TDP1 CPT: growth inhibition of DT40 Tdp1-/-;hTDP1 cells with camptothecin (screen for TDP1 inhibitors); chicken DT40 Tdp1-/-;hTDP1 cells + 20 nM CPT, ATP luminescence, 48 h; Potency, µM (top dose mostly 46.2 µM), inactives show top-dose activity change, negative = growth inhibition, actives largely listed as inhibitors; 12% of 420,000 active; AID 686979; note: potency is the fitted concentration of half-maximal effect; nearly all actives have a fitted effect of over 55% in size
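Cell growth measured by CellTiter-Glo luminescence after a minimum 48 h, 37 C compound exposure with 20 nM CPT in Tdp1-knockout DT40 cells stably expressing hTDP1, seeded 400/well; qHTS titration format.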
TDP1 cell noCPT: qHTS for Inhibitors of human tyrosyl-DNA phosphodiesterase 1 (TDP1): qHTS in cells in absence of CPT; DT40 Tdp1-/- hTDP1 cells, no CPT, ATP luminescence, 48 h; Potency, µM (titrated, usually from 46.2 µM), without a hit: at the highest dose activity change, negative = growth inhibition, actives largely listed as inhibitors; 15% of 420,000 active; AID 686978, 2013; note: potency is the fitted concentration of half-maximal effect; nearly all actives have a fitted effect of over 55% in size
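Growth of hTDP1-complemented DT40 Tdp1-knockout cells is measured by ATP luminescence after at least 48 hr compound exposure at 37 °C, with DMSO substituting for the 20 nM CPT used in the parallel screen.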
RORgamma inh: inhibitors of mouse ROR gamma transcriptional activity; Drosophila S2 Gal4-RORgamma UAS-luciferase reporter, 20 h; Potency, µM (doses to about 53.6 µM), without a hit: top-dose activity change, negative = inhibition, usual class: inhibitors; P51450; 5.4% of 310,000 active; AID 2551; note: potency is the fitted concentration of half-maximal effect; nearly all actives have a fitted effect of over 60% in size
Target sequence (P51450 whole entry, looked up, the tested form may be a part): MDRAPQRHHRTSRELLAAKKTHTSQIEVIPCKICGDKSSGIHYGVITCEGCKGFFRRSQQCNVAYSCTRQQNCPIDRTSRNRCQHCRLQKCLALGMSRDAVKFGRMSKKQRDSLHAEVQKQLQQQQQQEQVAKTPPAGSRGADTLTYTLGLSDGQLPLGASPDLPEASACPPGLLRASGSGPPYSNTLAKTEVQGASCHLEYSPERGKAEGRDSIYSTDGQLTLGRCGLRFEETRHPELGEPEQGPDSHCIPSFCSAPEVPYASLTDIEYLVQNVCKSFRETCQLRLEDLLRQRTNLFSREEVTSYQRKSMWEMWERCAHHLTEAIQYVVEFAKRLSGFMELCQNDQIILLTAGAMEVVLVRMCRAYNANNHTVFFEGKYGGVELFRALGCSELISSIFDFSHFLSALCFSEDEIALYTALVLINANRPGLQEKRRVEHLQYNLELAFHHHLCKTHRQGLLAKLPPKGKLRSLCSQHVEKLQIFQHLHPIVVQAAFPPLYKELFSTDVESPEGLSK
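Stably transfected Drosophila Schneider cells are the test system, with ROR gamma fused to Gal4 and luciferase under UAS control; luminescence is read after 20 hr of 700 uM copper sulfate induction at ambient temperature.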
Gal4-VP16 FLuc: Gal4-VP16 reporter inhibition counter-screen | Drosophila S2 Gal4-VP16 UAS-luciferase, luminescence, 20 h | Potency, µM (series often up to 53.6 µM), for inactives: top-dose activity, negative = inhibition, most hits filed as inhibitors | 3.5% of 310,000 active | AID 2546;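 note: Gal4-VP16 expression switched on by copper sulfate through the metallothionein promoter; potency is the fitted concentration of half-maximal effect; nearly all actives have a fitted effect of over 50% in size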
Active calls of the source: *; ? = inconclusive; nt = no result given; [ ] = dose if it differs, or a comment. In the library only some 18% were active in any assay of this set; here they are far more common. Unless noted, calls come from the whole dose curve; as a rule, active = well fitted curve in the direction sought with a large enough effect; inconclusive = small, poorly fitted or top-dose-only effect, or another doubt; inactive = no such curve, though single readings can be large; an effect the other way counts as inactive or inconclusive. Unless noted, % is set by controls: 0 for no effect and ±100 for the full control effect.

SMILES	IL1B secr inh	LDHA block	DT40 TDP1 CPT	TDP1 cell noCPT	RORgamma inh	Gal4-VP16 FLuc
Cc1cc(C)c(C(=O)COC(=O)c2ccc(C=O)cc2)c(C)c1	nt	-22	nt	nt	nt	nt
CC1C=CC=CC=CC=CC=CC=CC=CC(OC2OC(C)C(O)C(N)C2O)CC2OC(O)(CC(O)CC(O)C(O)CCC(O)CC(O)CC(=O)OC(C)C(C)C1O)CC(O)C2C(=O)O (stereo not drawn)	63	10	4.6µM*	3.3µM*	nt	nt
O=C(Cn1ncc2c1-c1ccccc1OC2)N1CCN(c2cccc(Cl)c2)CC1	nt	11	nt	nt	nt	nt
CC(C)C(NC(=O)c1ccoc1)c1ccc(F)cc1 (stereo not drawn)	nt	13	nt	nt	nt	nt
O=C(CN1CCN(C(C(=O)Nc2ccc(Cl)cc2C(F)(F)F)c2ccccc2)CC1)NC1CC1 (stereo not drawn)	?	2	?	?	nt	nt
O=C(O)c1cncnc1/C=C/c1ccc2ccccc2c1	nt	1	nt	nt	nt	nt
O=C(NCCCN1CCN(c2ccccc2)CC1)C1CCCN(c2ncnc3c2nc2n3CCCCC2)C1 (stereo not drawn)	10	-5	23µM*	?	-33%	5%
CCc1ccc(NC(=O)c2ccc3c(c2)c(C)c(C)n3Cc2ccccc2)cc1	nt	-1	5.8µM*	5.2µM*	nt	nt
Cc1cccc2c1-c1sc(C(=O)NCCc3ccc(Cl)cc3)cc1CO2	nt	-16	13µM*	7.3µM*	nt	nt
CC(=O)NCCNC(=O)C1Cc2c(-c3ccccc3)ccnc2O1 (stereo not drawn)	9	-13	-18%	-7%	nt	nt
Cc1cc(CSCC(=O)Nc2ccccc2C)on1	nt	-7	nt	nt	nt	nt
CN(C)C(=O)c1ccc(Cl)cc1NS(=O)(=O)c1cccc(F)c1	nt	3	nt	nt	nt	nt
CC(=O)C(Cl)C(=O)Nc1ccccc1 (stereo not drawn)	-86*	-4	2.6µM*	4.1µM*	?	?
CCCCNCC(O)(c1ccc(Cl)cc1)c1ccc(Cl)cc1	-132*	-5	15µM*	23µM*	-16%	-7%
Cc1ccc(/C=N/n2c(COc3ccccc3)n[nH]c2=S)o1	27	-4	?	-1%	?	8%[10 µM]
CC(C)(C)c1cc(C(C)(C)C)cc(S(=O)(=O)CCc2ccccn2)c1	-1	-4	?	?	11µM*	-19%
CC(CCc1ccccc1)NC(=O)CN(C)Cc1ccccc1F (stereo not drawn)	-74*	0	?	?	20%	4%
COc1ccc(N2CCN(c3c4c(nc5nncn35)CCC4)CC2)cc1	nt	-7	8.2µM*	8.2µM*	nt	nt
Cc1ccc(NC(=O)c2nc(S(=O)(=O)Cc3ccccc3F)ncc2Cl)cc1C	nt	-3	0.89µM*	2µM*	nt	nt
COc1ccc(NC(=O)c2cc(-c3ccccc3O)n[nH]2)cc1Cl	-9	-6	-15%	?	-10%	5%
CC(C)C(NC(=O)c1ccc(F)cc1)C(=O)NN (stereo not drawn)	nt	-5	nt	nt	nt	nt
Cn1cccc1C(=O)NCCc1ccccc1	-8	-6	-13%	-25%	10µM*	13µM*
O=C(COc1ccc(S(=O)(=O)N2CCOCC2)cc1Cl)NC1CCCCC1	-14	-9	?	-21%	21%	1%
O=C(Nc1c(C(=O)N2CCN(c3ccccc3F)CC2)oc2ccccc12)c1ccccc1F	nt	-3	13µM*	15µM*	nt	nt
CSC1=NC2(CC(c3ccccc3)Oc3cc(O)ccc32)CC(C)(C)N1 (stereo not drawn)	1	4	23µM*	21µM*	-8%	-6%
SMILES	IL1B secr inh	LDHA block	DT40 TDP1 CPT	TDP1 cell noCPT	RORgamma inh	Gal4-VP16 FLuc
O=C(/C=C/Nc1ccc(Br)cc1F)c1ccc(OC(F)F)cc1	nt	9	nt	nt	nt	nt
COc1cccc(CNCC(c2ccccc2)c2c[nH]c3ccccc23)c1 (stereo not drawn)	nt	5	nt	nt	nt	nt
COc1ccc(N2CCN(C(=O)c3cc4ccc5cccnc5c4[nH]3)CC2)cc1	nt	-1	?	?	nt	nt
COc1ccc(C(=O)c2sc(Nc3c(C)cccc3C)nc2N)cc1OC	nt	1	nt	nt	nt	nt
COCCC(=O)N1CCC(Oc2ccc(C(=O)NCCCC3CCCC3)cc2)CC1	9	-2	21µM*	21µM*	33%	2%
O=C(O)C1CSC(c2coc3ccccc3c2=O)N1 (stereo not drawn)	1	8	26µM*	?	1%	?
CCCCCCNC(=O)c1c(O)c2ccccc2[nH]c1=O	-26	0	?	13µM*	4%	14%
CCOc1ccc(CN(CC)Cc2cc(=O)oc3ccc(C)cc23)cc1	nt	9	nt	nt	nt	nt
COc1cccc(C(C(=O)NC2CCCC2)N2CCN(c3cc(C)ccc3C)CC2)c1OC (stereo not drawn)	-59*	5	21µM*	21µM*	nt	nt
O=C(Nc1ccc(S(=O)(=O)N2CCOCC2)cc1)c1ccc(Cl)s1	-21	5	23µM*	?	?	-13%
CCN(CC)c1nc(C)c(C(=S)Nc2cc([N+](=O)[O-])ccc2Cl)s1	-14	1	1%	-19%	3.2µM*	-8%
COc1cc(OC)c(N(C)C(=O)C2CCCN(c3ncnc4c3nc3n4CCCCC3)C2)cc1Cl (stereo not drawn)	nt	-5	?	21µM*	nt	nt
O=C(N/N=C/c1ccc[nH]1)c1ccccc1OCc1ccccc1Cl	-90*	-4	?	?	10µM*	?
CC(C)(C)c1ccccc1OCC(O)CN1CCN(c2ccccn2)CC1 (stereo not drawn)	-9	1	16µM*	?	1%	-13%
Cc1ccc(NC(=O)Nc2nnc(-c3ccncc3)s2)cc1C	-25	-5	21µM*	13µM*	7%	8%
CC(C)NC(=S)N/N=C/C(Cl)=C/c1ccccc1	nt	7	nt	nt	nt	nt
CN1C(=O)Cc2cc(-c3csc(Nc4ccccc4)n3)ccc21	nt	-2	nt	nt	nt	nt
CN(Cc1ccccc1)Cc1nc2c(c(=O)n(C)c(=O)n2C)n1CC(N)=O	nt	-6	nt	nt	nt	nt
CCC(C)(C(=O)NC1CCCC1)N(C(=O)CNC(=O)c1ccccc1)c1ccc(C)cc1 (stereo not drawn)	nt	-11	nt	nt	nt	nt
CCCN1CCN(CCCNC(=O)c2cc3c(s2)-c2c(C)cccc2OC3)CC1	-14	-2	23µM*	26µM*	9%	6%
COc1cccc(-c2ccc3c(N)c(C(=O)Nc4ccc(Cl)cc4F)sc3n2)c1	nt	-10	-24%	?	nt	nt
C#CCOc1cc(Br)c(/C=C2\NC(=O)NC2=O)cc1OCC	nt	-2	nt	nt	nt	nt
COc1ccc(OCC(=O)Nc2ccc(OC)c3ncccc23)cc1	nt	15	nt	nt	nt	nt
Cc1ccc2c(c1)C(=O)C(=O)N2Cc1ccc(C(F)(F)F)cc1	63	8	0.92µM*	1µM*	nt	nt
COc1cccc(-c2nc3cc(NC(=O)CC(C)C)ccc3o2)c1	nt	1	nt	nt	nt	nt
CCc1ccc(Nc2n[n+](-c3ccccc3)c(-c3ccc(C(=O)O)cc3)s2)cc1	0	-1	-29%	-18%	13%	13%
